Among the data in PubChem BioAssay (EPA / NIEHS) are outcome and AC50 values, retold here.

Records with an inconclusive call do not appear. Active and inactive are the calls of the source. Rule for the calls, unless noted: active = hit-call score of the fitted dose curve at least 0.9, where 1 is the maximum; inconclusive = response in the unintended direction; inactive = score below 0.9.

Read-out in assay [1]: Thyroid Hormone Responsive (THRSP), THRSP (gene 7069)
Description: LTEA_HepaRG_THRSP: Life Technologies and Expression Analysis (LTEA) Assay for Thyroid Hormone Responsive (THRSP) using HepaRG (AID 2283536; active = hit-call score of the fitted dose curve at least 0.9, where 1 is the maximum; inactive = score below 0.9). The following applies: mRNA level, 48 h; actives raise or lower the signal. The procedure, abridged: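 THRSP transcript quantified by Fluidigm qRT-PCR against three housekeeping genes after 48 h chemical exposure of HepaRG cells in serum-free induction medium; eight-point half-log series, top 100 uM, 0.5% DMSO vehicle, duplicate wells.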

Read-out in assay [2]: Cellular tumor antigen p53 (Homo sapiens) (UniProt P04637)
Put plainly: LTEA_HepaRG_TP53: Life Technologies and Expression Analysis (LTEA) Assay for Tumor Protein P53 (TP53) using HepaRG (AID 2283537; active = hit-call score of the fitted dose curve at least 0.9, where 1 is the maximum; inactive = score below 0.9). Particulars: mRNA level, 48 h; actives raise or lower the signal. The procedure, abridged: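 Gain or loss of TP53 mRNA signal is scored relative to 0.5% DMSO after 48 h chemical treatment of HepaRG liver cells, tested in duplicate at eight half-log concentrations up to 100 uM.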

Read-out in assay [3]: UDP glucuronosyltransferase (UGT1A1), UGT1A1 (gene 54658)
Description: LTEA_HepaRG_UGT1A1: Life Technologies and Expression Analysis (LTEA) Assay for UDP glucuronosyltransferase (UGT1A1) using HepaRG (AID 2283538; active = hit-call score of the fitted dose curve at least 0.9, where 1 is the maximum; inactive = score below 0.9). The following applies: mRNA level, 48 h; actives raise or lower the signal. The procedure, abridged:
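HepaRG, 48 h chemical exposure (top 100 uM, half-log 8-pt, 0.5% DMSO vehicle), duplicate wells; qRT-PCR (TaqMan, Fluidigm array) for UGT1A1 mRNA, housekeeping-normalized; bidirectional curve fit vs DMSO baseline.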

Read-out in assay [4]: UDP glucuronosyltransferase (UGT1A6), UGT1A6 (gene 54578)
Description: LTEA_HepaRG_UGT1A6: Life Technologies and Expression Analysis (LTEA) Assay for UDP glucuronosyltransferase (UGT1A6) using HepaRG (AID 2283539; active = hit-call score of the fitted dose curve at least 0.9, where 1 is the maximum; inactive = score below 0.9). The following applies: mRNA level, 48 h; actives raise or lower the signal. The procedure, abridged: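 HepaRG, 48 h post-plating switch to serum-free induction medium; chemical 48 h, 100 uM top, half-log x8, duplicate, 0.5% DMSO. Phenobarbital 1mM induction control. UGT1A6 mRNA by TaqMan qRT-PCR; gain/loss fit vs DMSO.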

Read-out in assay [5]: X-box binding protein 1 (XBP1), XBP1 (gene 7494)
Description: LTEA_HepaRG_XBP1: Life Technologies and Expression Analysis (LTEA) Assay for X-box binding protein 1 (XBP1) using HepaRG (AID 2283540; active = hit-call score of the fitted dose curve at least 0.9, where 1 is the maximum; inactive = score below 0.9). The following applies: mRNA level, 48 h; actives raise or lower the signal. The procedure, abridged:
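Transcript levels of XBP1, measured by qRT-PCR and normalised to three housekeeping genes, were fitted bidirectionally relative to 0.5% DMSO controls. Human HepaRG cells received eight-point half-log dilutions from 100 uM for 48 h.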

The nature of assay [6]: LTEA_HepaRG_LDH_cytotoxicity: Cytotoxicity Assessment in the Life Technologies and Expression Analysis (LTEA) Assay (AID 2283563). In short, it runs like this: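 Cells were thawed and plated for 48 h. Medium was then replaced with serum-free induction medium. Chemicals (8 half-log points, maximum 100 uM, 0.5% DMSO) were added in duplicate for 48 h, after which spent medium was assayed for LDH.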

The nature of assay [7]: ATG_XTT_Cytotoxicity: Cytotoxicity Assessment in the Attagene TRANS-FACTORIAL HepG2 Assay (AID 2283584). In short, it runs like this: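 Cells: human HepG2, transiently transfected with MRTU reporter constructs. Exposure 24 h. Readout: XTT, cell number. Baseline/neg ctrl DMSO; loss-of-signal scored.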
Assay [8] is described as follows: TOX21_p53_BLA_p2_viability: Viability Assessment in the Tox21 HCT-116 p53 Agonism Beta-lactamase Assay, Phase 2 (AID 2283591).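 Note: compound exposure lasted 16 h at 37 °C; actives lower the ATP signal meaning cytotoxicity.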 In short, it runs like this: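 Cytotoxicity readout: CellTiter-Glo ATP luminescence, 30 min at room temperature, after the beta-lactamase read. Cells were HCT116 exposed 16 h at 37C to compounds pin-transferred at 217-fold dilution from DMSO stocks.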

Assay [9] has as its target Cellular tumor antigen p53 (Homo sapiens) (UniProt P04637). Put plainly: TOX21_p53_BLA_p2_ratio: Tox21 HCT-116 p53 Agonism Beta-lactamase Assay, Ratio, Phase 2 (AID 2283592). In short, it runs like this: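 Plated HCT116 p53-bla cells (4000/well) received compound after 5 h, then 16 h at 37C/5% CO2. CCF4-AM added, 2 h RT. Ratio of 460 to 530 nm emission taken as the p53 reporter signal.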

Assay [10] has the same target. Description: TOX21_p53_BLA_p3_ratio: Tox21 HCT-116 p53 Agonism Beta-lactamase Assay, Ratio, Phase 3 (AID 2283596). The procedure, abridged: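 Cells were seeded at 4000/well, rested 5 h at 37C, then dosed with DMSO compound solutions (217-fold dilution) for 16 h. CCF4-AM substrate was loaded for 2 h at room temperature, and the 460/530 nm emission ratio was fitted for gain of signal versus DMSO.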

The nature of assay [11]: TOX21_p53_BLA_p4_viability: Viability Assessment in the Tox21 HCT-116 p53 Agonism Beta-lactamase Assay, Phase 4 (AID 2283597).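 Note: hits lower the luminescence signal meaning cytotoxicity.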 The procedure, abridged:
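Readout: ATP luminescence (CellTiter-Glo), measured 30 min after reagent addition at RT. The reagent followed a 2 h CCF4-AM incubation, and the cells had been exposed to compound for 16 h at 37C.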

Assay [12] has as its target Cellular tumor antigen p53 (Homo sapiens) (UniProt P04637). Put plainly: TOX21_p53_BLA_p5_ratio: Tox21 HCT-116 p53 Agonism Beta-lactamase Assay, Ratio, Phase 5 (AID 2283599). The procedure, abridged:
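Beta-lactamase reporter ratio (blue 460 nm over green 530 nm, 405 nm excitation) after 2 h CCF4-AM loading, in HCT-116 cells exposed 16 h at 37 C to compounds pinned at 217-fold dilution. Increases relative to DMSO baseline scored.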

Assay [13] can be described thus: TOX21_p53_BLA_p5_viability: Viability Assessment in the Tox21 HCT-116 p53 Agonism Beta-lactamase Assay, Phase 5 (AID 2283600). The procedure, abridged: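 Workflow: seed 4000 cells per well, wait 5 h, add compounds (DMSO, 217-fold dilution), incubate 16 h, load CCF4-AM 2 h, add CellTiter-Glo, read luminescence after 30 min.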
In assay [14] the target is Cellular tumor antigen p53 (Homo sapiens) (UniProt P04637). Description: TOX21_p53_BLA_p4_ratio: Tox21 HCT-116 p53 Agonism Beta-lactamase Assay, Ratio, Phase 4 (AID 2283601). The procedure, abridged:
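Signal is the blue/green (460nm/530nm) ratio of cleaved versus uncleaved CCF4-AM substrate, read after 2 h substrate loading. Cells were HCT116 carrying the p53-responsive beta-lactamase reporter, dosed 16 h at 37C, 5% CO2; CellTiter-Glo measured in parallel.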

A short description of assay [15]: Tanguay_ZF_120hpf_MORT_legacy: (Legacy) Oregon State University Tanguay Lab 120 Hour Post-fertilization zebrafish Assay for Mortality (AID 2283633). In short, it runs like this:
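5D WT zebrafish, chorion removed 4 hpf; 1 embryo/well from 6 hpf; static exposure to 120 hpf, 28C, dark, sealed. Final DMSO 0.64%. Readout: binary mortality, brightfield, 24 + 120 hpf; DMSO as negative control.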

Assay [16] in a line: Tanguay_ZF_120hpf_YSE_legacy: (Legacy) Oregon State University Tanguay Lab 120 Hour Post-fertilization zebrafish Assay for Yolk Sac Edema (AID 2283634).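 For AC50: actives raise the incidence of yolk sac edema above the DMSO baseline.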 In short, it runs like this:
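Dechorionate (pronase, 4 hpf) → place one 6 hpf embryo per well → static compound exposure, sealed and foil-covered, 28C, to 120 hpf → record yolk sac edema as present or absent. Final DMSO 0.64%.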

A short description of assay [17]: Tanguay_ZF_120hpf_AXIS_legacy: (Legacy) Oregon State University Tanguay Lab 120 Hour Post-fertilization zebrafish Assay for Body Axis Malformation (AID 2283635).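 For AC50: potency for an increased fraction of larvae scored with body axis malformation.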 In short, it runs like this: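 Chorion is removed with pronase at 4 hpf, then single 6 hpf embryos are dosed (final DMSO 0.64%) and held statically at 28C in sealed, foil-covered plates. At 120 hpf body axis malformation is recorded as present or absent.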

A short description of assay [18]: Tanguay_ZF_120hpf_EYE_legacy: (Legacy) Oregon State University Tanguay Lab 120 Hour Post-fertilization zebrafish Assay for Eye Malformation (AID 2283636).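 Note: binary presence or absence of eye malformation scored by brightfield in 120 hpf larvae.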 In short, it runs like this: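 Binary brightfield scoring of eye defects at 120 hpf after static exposure from 6 hpf of single pronase-dechorionated wild-type embryos (28C, 0.64% DMSO). Non-mortality endpoints omitted where embryos died; fit vs DMSO.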

A short description of assay [19]: Tanguay_ZF_120hpf_SNOU_legacy: (Legacy) Oregon State University Tanguay Lab 120 Hour Post-fertilization zebrafish Assay for Snout Malformation (AID 2283637). The procedure, abridged: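 Binary snout-malformation call at 120 hpf in wild-type 5D embryos, chorion removed by pronase, under static exposure from 6 hpf at 28C (0.64% DMSO). Embryos dying by 24 or 120 hpf excluded.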

A short description of assay [20]: TOX21_p53_BLA_p3_viability: Viability Assessment in the Tox21 HCT-116 p53 Agonism Beta-lactamase Assay, Phase 3 (AID 2283593).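 Note: cells exposed to compound for 16 h before reading.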 In short, it runs like this:
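Cellular ATP was quantified by CellTiter-Glo luminescence, read after 30 min at room temperature. Beforehand, HCT116 cells (4000/well) received compound 5 h post-seeding, 217-fold diluted from DMSO, then incubated 16 h at 37C.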

Chain of Cellular tumor antigen p53 (Homo sapiens) (P04637 whole entry, looked up): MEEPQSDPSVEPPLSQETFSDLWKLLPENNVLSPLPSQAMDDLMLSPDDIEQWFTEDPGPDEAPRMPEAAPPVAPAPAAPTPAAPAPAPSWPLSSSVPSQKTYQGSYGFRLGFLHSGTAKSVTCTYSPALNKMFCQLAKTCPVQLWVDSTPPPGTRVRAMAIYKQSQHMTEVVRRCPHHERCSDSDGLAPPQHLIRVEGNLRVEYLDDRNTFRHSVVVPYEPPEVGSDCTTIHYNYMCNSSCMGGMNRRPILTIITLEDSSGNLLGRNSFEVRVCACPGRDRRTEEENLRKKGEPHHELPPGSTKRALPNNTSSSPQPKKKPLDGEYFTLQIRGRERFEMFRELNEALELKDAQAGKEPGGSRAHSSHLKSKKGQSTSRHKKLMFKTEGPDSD

For `CC(O)CN(CCN(CC(C)O)CC(C)O)CC(C)O` (stereo not drawn), the compound was called inactive in [1], in assay [2], in assay [3], in assay [4], in [5] and in assay [6]. Further, the outcome in assay [7], in assay [8], in assay [9], in assay [10], in [11] and in assay [12] was inactive. Further, the call in assay [13], in assay [14], in assay [15], in assay [16], in assay [17] and in [18] was inactive. For the same compound, in [19], the compound was called inactive.

In general, AC50 refers to the concentration at which the activity in the assay is half-maximal. Consider `On1ccccc1=S`, for which the compound was classed as inactive in [1], in assay [2], in assay [3], in [4], in assay [5] and in assay [6]. Besides, the call in assay [7], in [9], in assay [10], in [11], in assay [12] and in assay [14] was inactive. For the same compound, the results for the AC50 in assay [16], in assay [17] and in [19] were 41.3 nM (active), 35.4 nM (active) and 206 nM (active), respectively.

Regarding `CC(C)CCCCCCCOC(=O)CCCCC(=O)OCCCCCCCC(C)C`, the call in [1], in assay [2], in assay [3], in assay [4], in assay [5] and in assay [6] was inactive. Further, the call in [7], in assay [8], in assay [9], in assay [20], in [10] and in assay [14] was inactive. Moreover, the compound was called inactive in assay [15], in assay [16], in assay [17] and in [19].

As to `Cn1c(=O)cc(Oc2ccc(F)cc2F)c2cnc(NCC(C)(C)O)nc21`, the call in [1], in [2], in assay [3], in assay [4], in [5] and in assay [6] was inactive. In addition, the call in assay [7], in assay [8], in assay [20], in [11], in assay [17] and in assay [19] was inactive. The AC50 in assay [16] was 15700 nM (active).

Regarding `CC(C)=CCCC(C)=CC=O`, the compound was classed as inactive in assay [1], in assay [2], in assay [3], in [4], in assay [5] and in assay [6]. For the same compound, the call in assay [7], in assay [9], in [20], in [10], in assay [11] and in assay [13] was inactive. Also, the result in [14], in assay [15], in [16], in assay [17], in assay [18] and in assay [19] was inactive.

On to `O=C(O)CC(O)C(=O)O` (stereo not drawn), for which the result in assay [1], in assay [2], in assay [3], in [4], in assay [5] and in assay [6] was inactive. The result in assay [7], in [8], in assay [9], in [10], in assay [11] and in assay [12] was inactive. The result in assay [14], in assay [16], in assay [17] and in assay [19] was inactive.

Consider `CC1(C)C(=O)N(Br)C(=O)N1Br`, for which the compound was classed as inactive in [1], in assay [2], in [4], in assay [5], in assay [6] and in assay [7]. Besides, the result in [10], in [11], in assay [12], in assay [13], in assay [14] and in assay [15] was inactive. The outcome in assay [16], in assay [17], in assay [18] and in assay [19] was inactive. Besides, the AC50 in assay [3] was 21400 nM (active).

As for `COCCOCCOCCOC`, the call in assay [1], in [2], in assay [3], in [4], in assay [5] and in assay [6] was inactive. Also, the call in assay [7], in [9], in assay [11], in assay [12], in assay [13] and in [16] was inactive. The result in assay [18] and in assay [19] was inactive.
